# Data: PMC11006913
# Residue numbers refer to the chain shown, from its start.
# Key:
# Experiment in all cases: PBM; 200 nM protein, PBS
# Settings in all cases: dsDNA, one strand shown
# NKX2-5 [1] = target: NKX2-5 (Homo sapiens, UniProt P52952 125-210, R139K)
# NKX2-4 [2] = target: T1, NKX2-4 (Homo sapiens, UniProt Q9H2Z4 175-261, P217L)
# T1 sequence: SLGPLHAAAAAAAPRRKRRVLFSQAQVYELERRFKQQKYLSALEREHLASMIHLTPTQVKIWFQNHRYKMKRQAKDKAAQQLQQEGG
# NKX2-4 [3] = target: T2, NKX2-4 (Homo sapiens, UniProt Q9H2Z4 175-261, T231S)
# T2 sequence: T1 sequence with L43P, T57S
# NKX2-4 [4] = target: T3, NKX2-4 (Homo sapiens, UniProt Q9H2Z4 175-261)
# T3 sequence: T1 sequence with L43P
# NKX2-6 [5] = target: T4, NKX2-6 (Homo sapiens, UniProt A6NCS4 118-204, R150C)
# T4 sequence: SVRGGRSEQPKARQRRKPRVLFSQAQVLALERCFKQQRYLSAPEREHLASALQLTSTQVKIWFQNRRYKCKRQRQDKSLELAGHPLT
# NKX2-6 [6] = target: T5, NKX2-6 (Homo sapiens, UniProt A6NCS4 118-204)
# T5 sequence: T4 sequence with C33R
# NKX2-4 [7] = target: T6, NKX2-4 (Homo sapiens, UniProt Q9H2Z4 175-261, R246Q)
# T6 sequence: T1 sequence with L43P, R72Q
# NKX2-6 [8] = target: T7, NKX2-6 (Homo sapiens, UniProt A6NCS4 118-204, F151L)
# T7 sequence: T4 sequence with C33R, F34L
# NKX3-2 [9] = target: NKX3-2 (Homo sapiens, UniProt P78367 192-278, P234S)
# NKX2-5 [10] = target: NKX2-5 (Homo sapiens, UniProt P52952 125-210)
# NKX3-2 [11] = target: NKX3-2 (Homo sapiens, UniProt P78367 192-278)
# NKX3-2 (Homo sapiens, UniProt P78367 192-278), sequence (P78367 192-278): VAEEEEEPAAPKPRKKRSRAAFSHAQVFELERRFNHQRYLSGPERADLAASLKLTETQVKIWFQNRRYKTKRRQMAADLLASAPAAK
# NKX3-2 (Homo sapiens, UniProt P78367 192-278, P234S), sequence (P78367 192-278 P234S): as the sequence (P78367 192-278) above, with P43S counted along it
# NKX2-5 (Homo sapiens, UniProt P52952 125-210, R139K), sequence (P52952 125-210 R139K): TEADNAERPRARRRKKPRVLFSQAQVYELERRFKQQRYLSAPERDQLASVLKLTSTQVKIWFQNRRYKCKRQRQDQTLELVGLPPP
# NKX2-5 (Homo sapiens, UniProt P52952 125-210), sequence (P52952 125-210): as the sequence (P52952 125-210 R139K) above, with K15R counted along it
sequence,measurement,setting,value
AAGTACCC,binding signal,NKX2-5 [1],"12.4 upbm affinity estimate (log intensity, higher = more binding, comparable within an allelic series)"
same,binding signal,NKX2-4 [2],"12.4 upbm affinity estimate (log intensity, higher = more binding, comparable within an allelic series)"
same,binding signal,NKX2-4 [3],"12.9 upbm affinity estimate (log intensity, higher = more binding, comparable within an allelic series)"
same,binding signal,NKX2-4 [4],"12.3 upbm affinity estimate (log intensity, higher = more binding, comparable within an allelic series)"
same,binding signal,NKX2-6 [5],"11.7 upbm affinity estimate (log intensity, higher = more binding, comparable within an allelic series)"
same,binding signal,NKX2-6 [6],"13.4 upbm affinity estimate (log intensity, higher = more binding, comparable within an allelic series)"
same,binding signal,NKX2-4 [7],"12.9 upbm affinity estimate (log intensity, higher = more binding, comparable within an allelic series)"
same,binding signal,NKX2-6 [8],"10.5 upbm affinity estimate (log intensity, higher = more binding, comparable within an allelic series)"
same,binding signal,NKX3-2 [9],"12.8 upbm affinity estimate (log intensity, higher = more binding, comparable within an allelic series)"
same,binding signal,NKX2-5 [10],"12.2 upbm affinity estimate (log intensity, higher = more binding, comparable within an allelic series)"
same,binding signal,NKX3-2 [11],"12.8 upbm affinity estimate (log intensity, higher = more binding, comparable within an allelic series)"
ATAAGTGG,binding signal,NKX2-5 [1],"13.2 upbm affinity estimate (log intensity, higher = more binding, comparable within an allelic series)"
same,binding signal,NKX2-4 [2],"12.8 upbm affinity estimate (log intensity, higher = more binding, comparable within an allelic series)"
same,binding signal,NKX2-4 [3],"13.2 upbm affinity estimate (log intensity, higher = more binding, comparable within an allelic series)"
same,binding signal,NKX2-4 [4],"12.7 upbm affinity estimate (log intensity, higher = more binding, comparable within an allelic series)"
same,binding signal,NKX2-6 [5],"12.4 upbm affinity estimate (log intensity, higher = more binding, comparable within an allelic series)"
same,binding signal,NKX2-6 [6],"13.9 upbm affinity estimate (log intensity, higher = more binding, comparable within an allelic series)"
same,binding signal,NKX2-4 [7],"13.3 upbm affinity estimate (log intensity, higher = more binding, comparable within an allelic series)"
same,binding signal,NKX2-6 [8],"11.4 upbm affinity estimate (log intensity, higher = more binding, comparable within an allelic series)"
same,binding signal,NKX3-2 [9],"13.1 upbm affinity estimate (log intensity, higher = more binding, comparable within an allelic series)"
same,binding signal,NKX2-5 [10],"13.1 upbm affinity estimate (log intensity, higher = more binding, comparable within an allelic series)"
same,binding signal,NKX3-2 [11],"13.1 upbm affinity estimate (log intensity, higher = more binding, comparable within an allelic series)"
CCACTTGA,binding signal,NKX2-5 [1],"13.4 upbm affinity estimate (log intensity, higher = more binding, comparable within an allelic series)"
same,binding signal,NKX2-4 [2],"12.9 upbm affinity estimate (log intensity, higher = more binding, comparable within an allelic series)"
same,binding signal,NKX2-4 [3],"13.3 upbm affinity estimate (log intensity, higher = more binding, comparable within an allelic series)"
same,binding signal,NKX2-4 [4],"12.8 upbm affinity estimate (log intensity, higher = more binding, comparable within an allelic series)"
same,binding signal,NKX2-6 [5],"12.3 upbm affinity estimate (log intensity, higher = more binding, comparable within an allelic series)"
same,binding signal,NKX2-6 [6],"13.9 upbm affinity estimate (log intensity, higher = more binding, comparable within an allelic series)"
same,binding signal,NKX2-4 [7],"13.5 upbm affinity estimate (log intensity, higher = more binding, comparable within an allelic series)"
same,binding signal,NKX2-6 [8],"11.5 upbm affinity estimate (log intensity, higher = more binding, comparable within an allelic series)"
same,binding signal,NKX3-2 [9],"12.5 upbm affinity estimate (log intensity, higher = more binding, comparable within an allelic series)"
same,binding signal,NKX2-5 [10],"13.2 upbm affinity estimate (log intensity, higher = more binding, comparable within an allelic series)"
same,binding signal,NKX3-2 [11],"12.6 upbm affinity estimate (log intensity, higher = more binding, comparable within an allelic series)"
AAGTGGAG,binding signal,NKX2-5 [1],"12.2 upbm affinity estimate (log intensity, higher = more binding, comparable within an allelic series)"
same,binding signal,NKX2-4 [2],"12.4 upbm affinity estimate (log intensity, higher = more binding, comparable within an allelic series)"
same,binding signal,NKX2-4 [3],"12.7 upbm affinity estimate (log intensity, higher = more binding, comparable within an allelic series)"
same,binding signal,NKX2-4 [4],"12.3 upbm affinity estimate (log intensity, higher = more binding, comparable within an allelic series)"
same,binding signal,NKX2-6 [5],"11.7 upbm affinity estimate (log intensity, higher = more binding, comparable within an allelic series)"
same,binding signal,NKX2-6 [6],"13.3 upbm affinity estimate (log intensity, higher = more binding, comparable within an allelic series)"
same,binding signal,NKX2-4 [7],"12.8 upbm affinity estimate (log intensity, higher = more binding, comparable within an allelic series)"
same,binding signal,NKX2-6 [8],"10.6 upbm affinity estimate (log intensity, higher = more binding, comparable within an allelic series)"
same,binding signal,NKX3-2 [9],"12.7 upbm affinity estimate (log intensity, higher = more binding, comparable within an allelic series)"
same,binding signal,NKX2-5 [10],"12.2 upbm affinity estimate (log intensity, higher = more binding, comparable within an allelic series)"
same,binding signal,NKX3-2 [11],"12.8 upbm affinity estimate (log intensity, higher = more binding, comparable within an allelic series)"
CAAGTGGC,binding signal,NKX2-5 [1],"12.5 upbm affinity estimate (log intensity, higher = more binding, comparable within an allelic series)"
same,binding signal,NKX2-4 [2],"12.4 upbm affinity estimate (log intensity, higher = more binding, comparable within an allelic series)"
same,binding signal,NKX2-4 [3],"12.8 upbm affinity estimate (log intensity, higher = more binding, comparable within an allelic series)"
same,binding signal,NKX2-4 [4],"12.3 upbm affinity estimate (log intensity, higher = more binding, comparable within an allelic series)"
same,binding signal,NKX2-6 [5],"11.7 upbm affinity estimate (log intensity, higher = more binding, comparable within an allelic series)"
same,binding signal,NKX2-6 [6],"13.4 upbm affinity estimate (log intensity, higher = more binding, comparable within an allelic series)"
same,binding signal,NKX2-4 [7],"12.9 upbm affinity estimate (log intensity, higher = more binding, comparable within an allelic series)"
same,binding signal,NKX2-6 [8],"10.7 upbm affinity estimate (log intensity, higher = more binding, comparable within an allelic series)"
same,binding signal,NKX3-2 [9],"12.5 upbm affinity estimate (log intensity, higher = more binding, comparable within an allelic series)"
same,binding signal,NKX2-5 [10],"12.4 upbm affinity estimate (log intensity, higher = more binding, comparable within an allelic series)"
same,binding signal,NKX3-2 [11],"12.6 upbm affinity estimate (log intensity, higher = more binding, comparable within an allelic series)"
AGCACTTA,binding signal,NKX2-5 [1],"12.9 upbm affinity estimate (log intensity, higher = more binding, comparable within an allelic series)"
same,binding signal,NKX2-4 [2],"12.6 upbm affinity estimate (log intensity, higher = more binding, comparable within an allelic series)"
same,binding signal,NKX2-4 [3],"13 upbm affinity estimate (log intensity, higher = more binding, comparable within an allelic series)"
same,binding signal,NKX2-4 [4],"12.5 upbm affinity estimate (log intensity, higher = more binding, comparable within an allelic series)"
same,binding signal,NKX2-6 [5],"12 upbm affinity estimate (log intensity, higher = more binding, comparable within an allelic series)"
same,binding signal,NKX2-6 [6],"13.7 upbm affinity estimate (log intensity, higher = more binding, comparable within an allelic series)"
same,binding signal,NKX2-4 [7],"13.1 upbm affinity estimate (log intensity, higher = more binding, comparable within an allelic series)"
same,binding signal,NKX2-6 [8],"11.3 upbm affinity estimate (log intensity, higher = more binding, comparable within an allelic series)"
same,binding signal,NKX3-2 [9],"12.9 upbm affinity estimate (log intensity, higher = more binding, comparable within an allelic series)"
same,binding signal,NKX2-5 [10],"12.8 upbm affinity estimate (log intensity, higher = more binding, comparable within an allelic series)"
same,binding signal,NKX3-2 [11],"12.9 upbm affinity estimate (log intensity, higher = more binding, comparable within an allelic series)"
